Measured values reported in PubChem BioAssay AID652122 (NMMLSC, 2013).
The source made the active and inactive calls.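 Rule for the calls: active = at least 15% of cells fluorescing red and green at top dose, and half-maximal dose below 10 µM; inactive = the rest.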

Experiment: myeloid differentiation promoters, wild-type HoxA9 cells, dose response, cell-based, flow cytometry, Powder Set01 subset01 (AID 652122)
Conditions: HoxA9 wt myeloid cells, GFP+/MAC1+ differentiation; series mostly up to 10 µM

outcome, inactive:
O=C(CCNC(=O)c1ccc(Cl)cc1)NC1CCCc2ccccc21 (stereo not drawn), O=C(O)c1cccnc1Nc1ccc(Cl)cc1, Cc1ccc(Nc2nc(=O)c3cccnc3s2)c(Br)c1
